Source: PubChem
KB-3-1 tox = kills parental KB-3-1 adenocarcinoma cells | KB-3-1 viability, CellTiter-Glo ATP luminescence, 72 h | Potency, µM (doses to about 46.1 µM), hits mostly cytotoxic | hit rate 1.4% among 400,000; also: % is scaled to controls: 0 for no effect and ±100 for the full control effect; nearly all actives have a fitted effect of over 60% in size
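Viability of parental KB-3-1 cells, measured by CellTiter-Glo luminescence, followed a 72 h incubation at 37 °C with pinned compounds in phenol-red-free DMEM containing 10% FBS.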
SW480 rerep = induces DNA re-replication in SW480 colon adenocarcinoma cells. SW480 DNA re-replication, Hoechst DNA content imaging, 48 h. Potency, µM (series often up to 46.1 µM), for inactives: at the highest dose re-replication activation, actives largely listed as activators. hit rate 1.8% among 340,000; also: % of control where 0% means no effect; nearly all actives have a fitted effect of over 55% in size
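SW480 cells exposed to compounds for 48 hr at 37 C, 5% CO2, then Hoechst-stained 40 min. Nuclear DNA content imaged by fluorescence scanning (405 nm excitation, 500-530 nm emission); re-replication scored as increased high-intensity nuclei.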
MCF10A rerep = inducers of DNA re-replication in MCF 10A breast cells; Potency, µM (series often up to 46.1 µM), for the others: top-dose activity, positive = re-replication, usual class: activators; MCF 10A DNA re-replication, Hoechst nuclear intensity, 48 h; hit rate 2.9% among 350,000; also: % of control where 0% means no effect; nearly all actives have a fitted effect of over 50% in size
KB-V1 cytotox = kills drug-selected multidrug resistant KB-V1 cells | KB-V1 MDR cells viability, CellTiter-Glo, 72 h | Potency, µM (titrated, usually from 46.1 µM), actives largely listed as cytotoxic | hit rate 3.4% among 400,000; also: % is scaled to controls: 0 for no effect and ±100 for the full control effect; nearly all actives have a fitted effect of over 60% in size
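Potencies derive from concentration-effect curves fitted to normalized luminescence (CellTiter-Glo) of KB-V1 cells treated for 72 h at 37 degrees C in phenol-red-free DMEM containing 10% FBS.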
ELG1 DNA repair = inhibitors of ELG1-dependent DNA repair in HEK293T cells; HEK293T ELG1-luciferase reporter, luminescence, 16 h; DNA damage induced by 5-fluorouridine; Potency, µM (doses to about 46.1 µM), without a hit: at the top dose activity change, negative = inhibition, most hits filed as inhibitors; hit rate 2.3% among 330,000; AID 504467; also: % is scaled to controls: 0 for no effect and ±100 for the full control effect; nearly all actives have a fitted effect of over 55% in size
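5-Fluorouridine DNA damage + compound/DMSO, 2,000 cells/well, 16 h, 37 °C/5% CO2. ONE-Glo, 30 min RT, luminescence. Readout = decrease in reporter signal.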
Starred values were filed as active, the others as inactive; i = inactive; ? = inconclusive; · = no result shown; ! = a repeat was not active. An excerpt weighted towards active compounds, which were near 8.1% of everything screened. Calls follow the shape of the dose curve; as a rule, active = well fitted curve in the direction sought with a large enough effect; inconclusive = small, poorly fitted or top-dose-only effect, or another doubt; inactive = no such curve, though single readings can be large; an effect the other way counts as inactive or inconclusive. Potency is read from the fitted curve at half-maximal effect.

SMILES	KB-3-1 tox	SW480 rerep	MCF10A rerep	KB-V1 cytotox	ELG1 DNA repair
CCOC(=O)CSc1nc(C2CC2)cc(-c2ccc(Cl)cc2)c1C#N	i	-49%	26%	21µM*	-4%
Cc1ccc(S(=O)(=O)N(CC(=O)NCCC2=CCCCC2)Cc2ccccc2F)cc1	i	?	?	?	-16%
COc1ccc2nc(SC(C)C(=O)NCC(=O)Nc3ccc(F)c(F)c3F)[nH]c2c1 (stereo unspecified)	i	-3%	0%	i	8%
Cc1nn(C)c(Cl)c1S(=O)(=O)N1CCC(CO)(CCc2ccccc2)CC1	?	-6%	17%	23µM*	-24%
CCN(CC)CCNC(=O)CCc1c(C)nc2c(c(C)nn2-c2ccc(C)c(C)c2)c1C	?	15µM*	20%	i	?
C[C@H](NC(=O)C[C@@H]1C=C[C@@H](NC(=O)CN2CCOCC2)[C@@H](CO)O1)c1ccccc1	i	·	·	i	·
O=C(N/N=C1\CCSc2ccc(F)cc21)c1cccnc1	i	-12%	-4%	i	14%
COc1ccc(C2CC(c3ccccc3)=NN2C(=O)COC(=O)c2cccc(S(=O)(=O)N3CCOCC3)c2)cc1 (stereo unspecified)	i	5%	-1%	i	?
COc1ccc(C(C(=O)NC2CCCCC2)N(C(=O)CCl)c2ccc(C)cc2)cc1 (stereo unspecified)	?	2.6µM*	30%	?	?
CCOC(=O)c1c(-c2ccccc2)csc1NC(=O)CSc1nncs1	i	-15%	23%	?	?
CCOc1ccc(-c2nnc(SCC(=O)Nc3cc(F)ccc3F)o2)cc1	?	·	·	i	·
OCC1(CCCc2ccccc2)CCN(Cc2cnc(N3CCOCC3)s2)CC1	21µM*	-3%	?	?	?
COc1nc(C)ccc1-c1noc(-c2ccccn2)n1	i	-9%	-4%	12µM*	?
C=CCSc1cc(C)nc2c(-c3ccccc3)c(C)nn12	?	?	?	7.3µM*	-10%
CCOc1ccc(-c2cc(-c3nc(-c4cc(OC)c(OC)c(OC)c4)no3)[nH]n2)cc1	i	·	·	i	·
COc1ccc(-n2c(COc3ccc(C)cc3)nnc2SCc2ccc(C#N)cc2)cc1	i	1%	6%	6.5µM*	5%
CCCN1CCOC(CC(=O)Nc2ccc([N+](=O)[O-])cc2)C1=O (stereo unspecified)	i	1%	0%	i	-13%
N#CCC(=O)Nc1ccc(C(=O)OC(C(=O)Nc2ccc([N+](=O)[O-])cc2Br)c2ccccc2)cc1 (stereo unspecified)	i	-3%	-2%	i	·
CCOc1ccccc1CNC(=O)Cn1nc(N2CCN(c3ccccc3)CC2)ccc1=O	i	·	·	i	·
O=C(c1cnn2c(C(F)F)cc(-c3ccccc3)nc12)N1CCOCC1	i	-15%	6%	i	-9%
O=C(c1ccc2c(c1)N(Cc1ccc(F)cc1)C(=O)c1ccccc1S2(=O)=O)N1CCCCCC1	i	·	·	i	·
COc1ccc(/C=C/C(=O)OCC(=O)N2CCCC2)c(OC)c1	i	-3%	2%	12µM*	27%
Cn1nnnc1Sc1ncnc2scc(-c3ccc(C#N)cc3)c12	?	2%	?	?	?
CCOc1ccc(NC(=O)NC(CC)Cn2nnc3ccccc3c2=O)cc1 (stereo unspecified)	i	·	·	i	·
Cc1c(C(=O)NCc2ccc3c(c2)OCO3)oc2ccc(S(=O)(=O)N3CCCC3)cc12	i	-2%	1%	i	7.3µM*
SMILES	KB-3-1 tox	SW480 rerep	MCF10A rerep	KB-V1 cytotox	ELG1 DNA repair
CCOc1ccc(C(=O)NC(C(=O)N2CCC2)C(C)C)cc1 (stereo unspecified)	i	65%	11%	i	8%
COc1cc(NC(=O)c2nccn2C)cc(C(=O)Nc2cccc(C(F)(F)F)c2)c1	i	?	6%	4.1µM*!	8%
O=C(NCc1ccc(Cl)cc1)C(=O)NCC(c1cccnc1)N1CCN(c2ccc(F)cc2)CC1 (stereo unspecified)	?	?	?	?	12µM*
COc1ccccc1C(=O)Nc1ccc2c(c1)CCCN2C(=O)c1ccccc1	18µM*	22%	3%	?	?
O=C(Nc1ccc(N2CCCCC2)c(S(=O)(=O)Nc2ccccc2Cl)c1)c1cccnc1	·	?	18µM*	·	18µM*
Cc1ccc(Nc2nc(NCCO)c3ccccc3n2)cc1C	i	?	?	i	-1%
COc1ccc(-c2csc3ncnc(N4CCN(c5ccccc5)CC4)c23)cc1	?	8%	?	?	?
COc1cc(OC)cc(C2=Cc3ccccc3C(CC(C)=O)N2c2ccc(C#CCCO)cc2)c1 (stereo unspecified)	i	·	·	i	·
CCOC(=O)c1sc(NC(=O)CSc2nc(-c3ccco3)cc(C(F)(F)F)n2)c(C(=O)OCC)c1C	i	-6%	-10%	i	·
N#Cc1ccccc1S(=O)(=O)N1CCN(c2nc(-c3cccs3)nc3ccccc23)CC1	i	·	·	i	·
Cc1ccnc(NC(=O)c2ccccc2NC(=O)c2ccc(Cl)cc2Cl)c1	5.8µM*	4.6µM*	6.5µM*	3.3µM*	-9%
c1cc(-c2sc(-c3ccncc3)c(-c3ccncc3)c2-c2ccncc2)ccn1	i	14%	-6%	i	18µM*
Cc1ccc2[nH]c(=O)c(CN(c3cccc(C)c3C)S(=O)(=O)c3ccccc3)cc2c1	6.5µM*	21%	?	?	-14%
O=C(CCc1nc2ccccc2[nH]1)Nc1ccc(F)cc1	i	-6%	0%	12µM*	8%
NC(=O)N1c2ccccc2C=Cc2ccccc21	i	-4%	?	i	0%
Cc1cc(C)cc(OCC(=O)Nc2cccc(S(=O)(=O)NC3=NCCC3)c2)c1	?	21µM*	?	i	-18%
COCCNC(=O)C(OC(=O)CC1Sc2ccccc2NC1=O)c1ccncc1 (stereo unspecified)	i	3.7µM*	4.6µM*	i	6%
CCOCCCn1c(=NC(C)=O)c(C#N)cc2c(=O)n3cccc(C)c3nc21	i	13µM*	?	?	-1%
c1ccc(C2=NNC(=NCc3ccc4c(c3)OCO4)SC2)cc1	i	8%	16%	23µM*	?
CC(=O)c1ccc(S(=O)(=O)NCCC(=O)OCC(=O)N(Cc2ccccc2)C(C)(C)C)cc1	i	-3%	5%	21µM*	2%
